The results in this text go back to PubChem BioAssay (EPA / NIEHS).

Usually AC50 stands for the midpoint of the concentration-response curve, whichever way the signal moves.

Inconclusive results are not listed. Calls of active or inactive are those of the source. The calls were made as follows: active = hit-call score of the fitted dose curve at least 0.9, where 1 is the maximum; inconclusive = response in the unintended direction; inactive = score below 0.9.

The test deals with Nucleoli Translocation, AR (gene 367) (UniProt P10275). As to the kind of experiment: UPITT_HCI_U2OS_AR_TIF2_Nucleoli_Agonist: University of Pittsburgh U2OS Androgen Receptor-Transcriptional Intermediary Factor 2 (AR-TIF2) Agonism High Content Imaging Assay for Nucleoli Translocation (AID 2283998). From the text: UPITT_AR_TIF2_PPIB is a cell-based, high-content imaging assay that uses U2OS, a human osteosarcoma cell line, expressing a human androgen receptor fused to red fluorescent protein and the coactivator TIF2 fused to green fluorescent protein. UPITT_HCI_U2OS_AR_TIF2_Nucleoli_Agonist is one of four assay components measured from the UPITT_AR_TIF2_PPIB assay. It is designed to make measurements of red fluorescence localized in the nucleolar region of the cell nucleus as detected with high-content fluorescent imaging.Data from the assay component UPITT_HCI_U2OS_AR_TIF2_Nucleoli_Agonist was analyzed into 1 assay endpoint. This assay endpoint, UPITT_HCI_U2OS_AR_TIF2_Nucleoli_Agonist, was analyzed in the positive analysis fitting direction relative to DMSO as the baseline of activity. Using a type of binding reporter, measures of receptor for gain-of-signal activity can be used to understand the binding at the pathway-level as it relates to the gene AR.
Chain of Nucleoli Translocation, AR (gene 367) (P10275 whole entry, looked up, the tested form may be a part): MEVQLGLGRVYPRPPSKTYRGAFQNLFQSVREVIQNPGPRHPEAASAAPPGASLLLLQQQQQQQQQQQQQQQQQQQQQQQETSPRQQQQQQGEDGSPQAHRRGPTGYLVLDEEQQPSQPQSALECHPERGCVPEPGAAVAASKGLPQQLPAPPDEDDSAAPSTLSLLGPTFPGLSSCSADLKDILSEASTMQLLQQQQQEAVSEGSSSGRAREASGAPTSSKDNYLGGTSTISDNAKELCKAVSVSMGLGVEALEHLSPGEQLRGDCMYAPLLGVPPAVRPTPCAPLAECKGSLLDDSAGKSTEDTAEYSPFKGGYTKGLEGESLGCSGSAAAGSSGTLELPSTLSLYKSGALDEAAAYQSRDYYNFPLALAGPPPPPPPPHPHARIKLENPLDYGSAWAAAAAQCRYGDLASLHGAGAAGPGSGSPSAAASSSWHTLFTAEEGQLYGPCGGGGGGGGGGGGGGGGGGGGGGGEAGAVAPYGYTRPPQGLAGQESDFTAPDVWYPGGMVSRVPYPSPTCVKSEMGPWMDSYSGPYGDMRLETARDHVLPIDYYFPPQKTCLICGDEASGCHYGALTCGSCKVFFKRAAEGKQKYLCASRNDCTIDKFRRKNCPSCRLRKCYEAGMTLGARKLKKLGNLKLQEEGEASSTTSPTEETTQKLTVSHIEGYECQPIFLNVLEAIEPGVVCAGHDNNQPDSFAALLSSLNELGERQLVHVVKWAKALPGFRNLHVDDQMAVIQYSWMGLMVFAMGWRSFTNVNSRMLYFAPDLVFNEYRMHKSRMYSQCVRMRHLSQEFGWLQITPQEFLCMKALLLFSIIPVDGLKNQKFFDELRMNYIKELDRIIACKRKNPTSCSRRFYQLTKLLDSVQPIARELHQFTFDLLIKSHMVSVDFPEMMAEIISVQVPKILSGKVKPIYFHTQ
Daughter plates containing 2 uL of 10 mM compounds in DMSO were prepared and replicated from the 384-well Library of Pharmacologically Active Compounds (LOPAC) master plates using the Bravo outfitted with a 384-well transfer head. Aluminum adhesive plate seals were applied with an Abgene Seal-IT 100 (Rochester, NY) plate sealer, and the plates were stored at -20 C in a Matrical MatriMinistore (Spokane, WA) automated compound storage and retrieval system. For screening, LOPAC daughter plates were withdrawn from -20C storage, thawed to ambient temperature, centrifuged 1-2 min at 50 g, and the plate seals were removed before the transfer of 98 uL of serum-free tissue culture medium (SFM) into wells using the BioTek Microflo liquid handler (BioTek, Winooski, VT) to generate a 200 uM intermediate stock concentration of library compounds (2.0% DMSO). The diluted compounds were mixed by repeated aspiration and dispensation using a 384-well P30 dispensing head on the Evolution P3 (EP3) liquid handling platform (PerkinElmer, Waltham, MA) and then 5 uL of diluted compounds was transferred to the wells of assay plates. In the LOPAC screen, compounds were individually tested at a final concentration of 20 uM (0.2% DMSO). After the diluted compounds had been transferred from the daughter plates to the primary HCS assay plates, aluminum adhesive plate seals were applied and the diluted daughter plates were stored frozen at -20C. To confirm active compounds identified in the primary screen, we withdrew the LOPAC daughter plates containing the 200 uM intermediate concentration of library compounds (2.0% DMSO) from -20C storage, thawed them to ambient temperature, centrifuged them for 1-2 min at 50 g, and removed the plate seals. A work list was generated to direct the Multiprobe Janus liquid handling platform (PerkinElmer) to cherry pick 75 uL from the wells of the diluted daughter plates that were flagged active in the primary screen and to reformat these into a 384-well plate hit confirmation daughter plate. Five microliters of primary HCS active compounds was then transferred into triplicate wells of assay plates using a 384-well P30 dispensing head on the Evolution P3 (EP3) liquid handling platform (PerkinElmer). […] Daughter plates containing 2 uL of the serially diluted compounds in DMSO were prepared and replicated from the 384-well serial dilution master plates using the Bravo outfitted with a 384-well transfer head. Aluminum adhesive plate seals were applied and plates were stored at -20C. For testing in the bioassays, daughter plates were withdrawn from -20C storage, thawed to ambient temperature, centrifuged for 1-2 min at 50 g, and the plate seals were removed before the transfer of 38 uL of SFM into wells using the BioTek Microflo liquid handler (BioTek) to generate an intermediate stock concentration of library compounds ranging from 1.95 to 500 uM (5.0% DMSO). […]
For the compound `O=C(O)C1(C(=O)Nc2ccc(Cl)cc2Cl)CC1`, the result was inactive. Turning to `N#CSCSc1nc2ccccc2s1`, the AC50 is 13 µM (active). In the case of `Cc1nn(C)c(Oc2ccccc2)c1C=NOCc1ccc(C(=O)OC(C)(C)C)cc1`, the call was inactive. Still for that read-out and setting: then `O=C(c1ccc(O)cc1O)c1ccc(O)cc1O`, with “inactive”. In the case of `CC(C)(c1ccc(O)cc1)c1ccc(O)cc1`, the AC50 is 73.3 µM (active).

For the compound `CCOC(=O)COc1cc(-n2ncc(C(F)(F)F)c(C)c2=O)c(F)cc1Cl`, the result was inactive. Still for that read-out and setting: next, `CSC(=O)c1cccc2nnsc12`: “inactive”; `O=C(c1ccccc1)C1CCCCC1`: “inactive”.

Turning to `CCCOC(=O)c1ccc(C(=O)OCCC)nc1`, the compound was called inactive.

For `C[C@]12CC[C@@H]3c4ccc(O)cc4C[C@@H](CCCCCCCCCS(=O)CCCC(F)(F)C(F)(F)F)[C@H]3[C@@H]1CC[C@@H]2O` (stereo partly drawn), the call was inactive. `COC(=O)CSc1cc(N=c2sc(=O)n3n2CCCC3)c(F)cc1Cl`: the compound was classed as inactive.

For the compound `CCSC(=O)N(CC(C)C)CC(C)C`, the call was inactive. On the same count and under the same terms, next, `CCCN(CCC)C(=O)SCC`: “inactive”.
